Measured values: PubChem BioAssay (NCATS)
Inconclusive results are not listed. The source made the active and inactive calls. The call rests on the fitted dose curve; in most records, active means well fitted curve in the direction sought with a large enough effect; inconclusive means small, poorly fitted or top-dose-only effect, or another doubt; inactive means no such curve, though single readings can be large; an effect the other way counts as inactive or inconclusive.

How the values were obtained:
[1] = system: W2; assay: qHTS profiling for inhibitors of Plasmodium falciparum proliferation (AID 504749); further: nearly all actives have a fitted effect of over 60% in size; conditions: P. falciparum in erythrocytes, SYBR Green DNA, 72 h; series mostly up to 28.7 µM
Summary of the method: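 Readout was DNA-dye fluorescence from lysed cultures, ex 485/em 535 nm. Parasitized red cells had grown 72 h with compound; data scaled between 0.29 uM artemisinin and DMSO wells and corrected using vehicle-only plates.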

[2] = system: CRL-7250; assay: Cytotoxic Profiling of Annotated Libraries Using Quantitative High-Throughput Screening (AID 1296008); conditions: Five cell lines viability, CellTiter-Glo ATP luminescence, 48-72 h; max response: active compounds read low; further: nearly all actives have a fitted effect of over 60% in size; on max response: on the % scale 0 is the no-effect control and ±100 the full control effect
Summary of the method: (§1)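 Cells exposed to compounds for 48 or 72 hr at 37 degrees Celsius. Viability read as ATP-coupled luminescence with CellTiter-Glo after 10 min at room temperature.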

[3] = system: HEK293; assay: as above; conditions: Five cell lines viability, CellTiter-Glo ATP luminescence, 48-72 h; max response: active compounds read low
Summary of the method: as §1

[4] = system: KB-3-1; assay: as above; conditions: Five cell lines viability, CellTiter-Glo ATP luminescence, 48-72 h; max response: active compounds read low
Summary of the method: as §1

[5] = system: NIH3T3; assay: as above; conditions: Five cell lines viability, CellTiter-Glo ATP luminescence, 48-72 h; max response: active compounds read low
Summary of the method: as §1

[6] = system: HEK293T; assay: qHTS assay to identify novel small-molecules to repurpose for Merkel cell carcinoma treatment (AID 1296009); conditions: MCC and control cell lines, CellTiter-Glo viability, 72 h; at 44.8 µM (top of the series) unless noted; further: nearly all actives have a fitted effect of over 60% in size
Summary of the method: (§2)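 Cells were incubated with compound for 72 hr at 37 degree celsius before CellTiter-Glo addition. Luminescence was normalized with no-cell wells as full cytotoxicity and DMSO as baseline.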

[7] = system: MCC-13; assay: as above; conditions: MCC and control cell lines, CellTiter-Glo viability, 72 h; series mostly up to 46 µM
Summary of the method: as §2

[8] = system: MCC-26; assay: as above; conditions: MCC and control cell lines, CellTiter-Glo viability, 72 h; series mostly up to 46 µM
Summary of the method: as §2

[9] = system: MKL-1; assay: as above; conditions: MCC and control cell lines, CellTiter-Glo viability, 72 h; series mostly up to 46 µM
Summary of the method: as §2

[10] = system: MKL-2; assay: as above; conditions: MCC and control cell lines, CellTiter-Glo viability, 72 h; series mostly up to 46 µM
Summary of the method: as §2

[11] = system: UISO; assay: as above; conditions: MCC and control cell lines, CellTiter-Glo viability, 72 h; series mostly up to 46 µM
Summary of the method: as §2

[12] = system: WaGa; assay: as above; conditions: MCC and control cell lines, CellTiter-Glo viability, 72 h; series mostly up to 46 µM
Summary of the method: as §2

[13] = system: C33A; assay: Primary qHTS to identify gynecologic anti-cancer compounds using libraries of approved drugs and bioactive compounds (AID 1345084); conditions: Gynecologic cancer cell panel viability, ATPlite luminescence, 48 h; series mostly up to 57.5 µM; further: nearly all actives have a fitted effect of over 55% in size
Summary of the method: (§3)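 48 h compound exposure at 37 C, 5% CO2; five-point qHTS. ATPlite luminescence readout of cell ATP.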

[14] = system: CAOV3; assay: as above; conditions: Gynecologic cancer cell panel viability, ATPlite luminescence, 48 h; series mostly up to 57.5 µM
Summary of the method: as §3

[15] = system: CASKI; assay: as above; conditions: Gynecologic cancer cell panel viability, ATPlite luminescence, 48 h; series mostly up to 57.5 µM
Summary of the method: as §3

[16] = system: Es-2; assay: as above; conditions: Gynecologic cancer cell panel viability, ATPlite luminescence, 48 h; series mostly up to 57.5 µM
Summary of the method: as §3

[17] = system: HeLa; assay: as above; conditions: Gynecologic cancer cell panel viability, ATPlite luminescence, 48 h; series mostly up to 57.5 µM
Summary of the method: as §3

[18] = system: HaCat; assay: Cytotoxic Profiling of Annotated Libraries Using Quantitative High-Throughput Screening (AID 1296008); conditions: Five cell lines viability, CellTiter-Glo ATP luminescence, 48-72 h; max response: active compounds read low; further: nearly all actives have a fitted effect of over 60% in size; on max response: on the % scale 0 is the no-effect control and ±100 the full control effect
Summary of the method: as §1
Potency means the concentration at half of the fitted maximal effect.

O=C(O)CCNC(=O)c1ccccc1
inactive: Potency [1] | max response [2] 4.33% | outcome [3] | max response [4] -6.01% | max response [5] 0.555% | outcome [6] | Potency [7] | Potency [8] | Potency [9] | Potency [10] | Potency [11] | Potency [12] | Potency [13] | Potency [14] | Potency [15] | Potency [16] | Potency [17]

CC(=O)O[C@H]1C[C@@H]2CC[C@@H]3[C@H](CC[C@@]4(C)[C@H]3C[C@H]([N+]3(C)CCCCC3)[C@@H]4OC(C)=O)[C@@]2(C)C[C@@H]1N1CCCCC1
inactive: max response [2] -0.866% | max response [3] 1.01% | max response [18] 3.88% | max response [5] 3.84% | Potency [7] | Potency [9] | Potency [10] | Potency [11] | Potency [12] | Potency [13] | Potency [14] | Potency [15] | Potency [16] | Potency [17]
active: Potency [1] 12 µM

COc1cc(NS(=O)(=O)c2ccc(N)cc2)ncn1
inactive: Potency [1] | outcome [2] | max response [3] -0.739% | max response [4] -8.34% | max response [5] -12.1% | Potency [7] | Potency [8] | Potency [9] | Potency [10] | Potency [11] | Potency [12] | Potency [13] | Potency [14] | Potency [15] | Potency [16] | Potency [17]

CCCCC(CC)COC(=O)/C=C/c1ccc(OC)cc1 (centres undefined)
inactive: Potency [1] | max response [2] -9.77% | max response [3] -2.18% | max response [4] 15% | max response [5] -7.17% | Potency [7] | Potency [8] | Potency [9] | Potency [10] | Potency [11] | Potency [12] | Potency [13] | Potency [14] | Potency [15] | Potency [16] | Potency [17]

CCCc1ncc(C[n+]2ccccc2C)c(N)n1
inactive: Potency [1] | outcome [2] | max response [3] -18.1% | max response [4] 2.61% | max response [5] 2.55% | Potency [7] | Potency [8] | Potency [9] | Potency [10] | Potency [11] | Potency [12] | Potency [13] | Potency [14] | Potency [15] | Potency [16] | Potency [17]

C[C@]12CCC(=O)C=C1C=C[C@@H]1[C@@H]2CC[C@@]2(C)[C@H]1CC[C@@]21CCC(=O)O1
active: Potency [2] 7.5 µM | Potency [3] 9.44 µM
inactive: max response [4] -4.54% | Potency [7] | Potency [8] | Potency [9] | Potency [10] | Potency [13] | Potency [14] | Potency [16] | Potency [17]

C#C[C@]1(OC(C)=O)CC[C@H]2[C@@H]3CCC4=C/C(=N/O)CC[C@@H]4[C@H]3CC[C@@]21CC
inactive: max response [2] -7.16% | max response [18] 2.29% | max response [5] 2.39% | Potency [7] | Potency [8] | Potency [13] | Potency [15] | Potency [16]
active: Potency [3] 13.3 µM | Potency [11] 29.9 µM | Potency [17] 4.47 µM

CC[C@]12CCCN3CCc4c(n(c5ccccc45)C(=O)C1)[C@@H]32
active: Potency [3] 7.5 µM
inactive: max response [2] 2.69% | max response [18] -22.7% | Potency [13] | Potency [16]

NC(=O)c1ccccc1O
inactive: Potency [1] | max response [2] 2.66% | outcome [3] | max response [4] 10.4% | max response [5] -3.05% | outcome [6] | Potency [7] | Potency [8] | Potency [9] | Potency [10] | Potency [11] | Potency [12] | Potency [13] | Potency [14] | Potency [15] | Potency [16] | Potency [17]
